Screening data deposited in PubChem BioAssay by National Center for Advancing Translational Sciences (NCATS).
VDR inh = blocks the human vitamin D receptor; P11473; VDR-SRC2-3 peptide fluorescence polarization, 2 h; Potency, µM, without a hit: max response, negative = inhibition, actives largely listed as inhibitors; actives 0.93% (n = 400,000); also: % is scaled to controls: 0 for no effect and ±100 for the full control effect
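Signal is fluorescence polarization, reporting how far test compounds block the interaction of VDR with the SRC2-3 coregulator peptide after a 2 h room-temperature incubation.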
BAZ2B inh = blocks human BAZ2B | Q9UIF8 | Potency, µM (series often up to 114 µM), for the others: at the highest dose activity change, negative = inhibition, most hits filed as inhibitors | AlphaScreen BAZ2B-H3K14Ac peptide displacement | actives 4.4% (n = 360,000) | AID 504333; also: % is scaled to controls: 0 for no effect and ±100 for the full control effect; nearly all actives have a fitted effect of over 60% in size
Target sequence (Q9UIF8 whole entry, looked up): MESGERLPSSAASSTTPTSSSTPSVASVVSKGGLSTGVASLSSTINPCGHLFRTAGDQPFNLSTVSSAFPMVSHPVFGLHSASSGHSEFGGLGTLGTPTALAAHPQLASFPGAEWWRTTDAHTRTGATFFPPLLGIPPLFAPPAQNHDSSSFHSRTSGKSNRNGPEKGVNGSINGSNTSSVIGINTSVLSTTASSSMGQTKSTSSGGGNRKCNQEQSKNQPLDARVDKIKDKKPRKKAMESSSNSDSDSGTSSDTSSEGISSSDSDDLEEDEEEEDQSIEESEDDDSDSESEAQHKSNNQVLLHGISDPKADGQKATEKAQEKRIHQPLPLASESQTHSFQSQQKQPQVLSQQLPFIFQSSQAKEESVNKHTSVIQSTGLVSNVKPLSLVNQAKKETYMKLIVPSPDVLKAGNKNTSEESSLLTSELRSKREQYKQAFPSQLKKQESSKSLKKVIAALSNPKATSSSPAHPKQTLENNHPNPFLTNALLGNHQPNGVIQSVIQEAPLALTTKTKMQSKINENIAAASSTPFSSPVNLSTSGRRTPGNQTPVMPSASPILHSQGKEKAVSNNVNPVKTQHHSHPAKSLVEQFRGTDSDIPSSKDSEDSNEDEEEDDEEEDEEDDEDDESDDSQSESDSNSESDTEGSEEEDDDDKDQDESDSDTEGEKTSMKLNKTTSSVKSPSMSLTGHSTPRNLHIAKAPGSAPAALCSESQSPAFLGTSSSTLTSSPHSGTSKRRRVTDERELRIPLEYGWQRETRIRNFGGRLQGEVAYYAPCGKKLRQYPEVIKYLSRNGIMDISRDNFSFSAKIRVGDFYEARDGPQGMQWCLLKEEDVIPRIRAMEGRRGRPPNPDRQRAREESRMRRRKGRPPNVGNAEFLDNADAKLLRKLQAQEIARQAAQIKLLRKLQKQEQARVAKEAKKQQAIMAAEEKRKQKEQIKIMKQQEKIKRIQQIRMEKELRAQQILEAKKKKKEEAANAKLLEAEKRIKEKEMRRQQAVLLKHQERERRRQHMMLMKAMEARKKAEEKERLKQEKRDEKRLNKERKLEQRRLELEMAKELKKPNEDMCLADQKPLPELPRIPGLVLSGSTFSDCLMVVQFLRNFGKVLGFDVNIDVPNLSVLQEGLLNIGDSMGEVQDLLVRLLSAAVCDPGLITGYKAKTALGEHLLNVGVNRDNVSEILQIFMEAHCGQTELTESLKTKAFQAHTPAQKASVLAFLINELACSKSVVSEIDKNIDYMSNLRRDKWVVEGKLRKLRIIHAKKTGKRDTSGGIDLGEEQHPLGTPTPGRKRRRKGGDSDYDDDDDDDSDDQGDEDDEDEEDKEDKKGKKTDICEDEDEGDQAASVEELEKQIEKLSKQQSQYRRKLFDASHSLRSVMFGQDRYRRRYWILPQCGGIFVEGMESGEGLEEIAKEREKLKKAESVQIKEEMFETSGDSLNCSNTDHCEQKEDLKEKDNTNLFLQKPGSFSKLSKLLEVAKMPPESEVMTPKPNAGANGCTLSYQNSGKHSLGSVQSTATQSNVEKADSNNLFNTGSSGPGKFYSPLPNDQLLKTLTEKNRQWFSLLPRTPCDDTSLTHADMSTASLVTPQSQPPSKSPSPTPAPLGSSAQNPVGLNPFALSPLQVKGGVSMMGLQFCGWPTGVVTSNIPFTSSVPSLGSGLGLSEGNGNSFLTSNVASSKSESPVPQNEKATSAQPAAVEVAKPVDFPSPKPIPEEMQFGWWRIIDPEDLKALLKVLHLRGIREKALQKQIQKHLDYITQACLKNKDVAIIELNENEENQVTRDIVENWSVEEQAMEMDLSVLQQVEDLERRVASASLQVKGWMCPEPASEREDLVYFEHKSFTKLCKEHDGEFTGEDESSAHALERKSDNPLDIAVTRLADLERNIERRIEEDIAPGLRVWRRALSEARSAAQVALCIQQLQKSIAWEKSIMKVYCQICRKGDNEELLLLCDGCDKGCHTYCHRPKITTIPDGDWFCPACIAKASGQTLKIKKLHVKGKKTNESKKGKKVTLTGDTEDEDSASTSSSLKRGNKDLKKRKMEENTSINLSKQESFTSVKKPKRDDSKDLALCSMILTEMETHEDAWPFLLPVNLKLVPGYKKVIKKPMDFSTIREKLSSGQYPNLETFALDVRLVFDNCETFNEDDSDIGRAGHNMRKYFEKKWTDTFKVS
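Protein-peptide AlphaScreen: BAZ2B 50 nM, b-H3K14Ac 50 nM, 1x PBS pH 7.4 + 0.01% Tween-20. Preincubation 30 min RT; cpd 30 min RT (top 110 uM); beads 20 min RT, light-protected.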
L3MBTL1 block = blocks human L3MBTL1 | AlphaScreen L3MBTL1–H3K9me1 peptide binding | Potency, µM (doses to about 57.1 µM), inactives show at the top dose activity, negative = inhibition, most hits filed as inhibitors | actives 0.66% (n = 230,000) | AID 485360; also: % is scaled to controls: 0 for no effect and ±100 for the full control effect; nearly all actives have a fitted effect of over 60% in size
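L3MBTL1 (50 nM) pre-complexed 30 min with biotinylated H3(1-15)K9me1 peptide (75 nM), then compounds added for 30 min at room temperature; AlphaScreen streptavidin donor/nickel chelate acceptor beads (10 ug/mL final) read after 30 min dark incubation.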
JMJD2A Tudor = JMJD2A Tudor domain (human) inhibition | O75164 | AlphaScreen JMJD2A-Tudor / H3K4me3 peptide binding | Potency, µM (doses to about 114 µM), for inactives: at the highest dose activity change, negative = inhibition, hits mostly inhibitors | actives 4.4% (n = 390,000) | AID 504339; also: % is scaled to controls: 0 for no effect and ±100 for the full control effect; nearly all actives have a fitted effect of over 50% in size
HP1b binding inh = HP1-beta chromodomain-methylated histone interaction inhibition. AlphaScreen HP1-beta / biotin-H3K9me3 peptide binding. actives 0.56% (n = 390,000). Potency, µM (doses to about 114 µM), for inactives: at the top dose activity change, negative = inhibition, hits mostly inhibitors; also: nearly all actives have a fitted effect of over 70% in size
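AlphaScreen: HP1-beta (50 nM) preformed 30 min with biotin-H3(1-18)K9me3 peptide (50 nM) in PBS pH 7.4, 0.01% Tween-20. Compound added for 30 min at RT, then streptavidin donor/nickel chelate acceptor beads (10 ug/mL) for 30 min.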
PLK1 PBD inh = PLK1 (human) polo-box domain binding inhibition. P53350. Plk1 PBD binding of FITC phosphopeptide, fluorescence polarization. Potency, µM, without a hit: max response, negative = inhibition, hits mostly inhibitors. actives 2.8% (n = 360,000). AID 720504; also: series mostly up to about 57 µM; % is scaled to controls: 0 for no effect and ±100 for the full control effect; nearly all actives have a fitted effect of over 65% in size
Starred values were filed as active, the others as inactive; ? = inconclusive; / = not tested or not shown; ! = not active in a repeat; [ ] = dose if it differs, or a comment. Rows were chosen to be rich in hits. Some 6.9% of all compounds tested hit in one or more screens of this group. Calls follow the shape of the dose curve; as a rule, active = well fitted curve in the direction sought with a large enough effect; inconclusive = small, poorly fitted or top-dose-only effect, or another doubt; inactive = no such curve, though single readings can be large; an effect the other way counts as inactive or inconclusive. Potency is read from the fitted curve at half-maximal effect.

SMILES	VDR inh	BAZ2B inh	L3MBTL1 block	JMJD2A Tudor	HP1b binding inh	PLK1 PBD inh
S=C(Nc1cccc(Cl)c1)Nc1cccc2cnccc12	71µM*	?	?	?	?	27µM*
Cc1cc(NS(=O)(=O)c2ccc(NC(NC(=O)C(C(F)(F)F)C(F)(F)F)(C(F)(F)F)C(F)(F)F)cc2)no1	?	?	3%	?	-7%	6µM*
CCC1(CC)NC(=O)N(CC(=O)Nc2sc3c(c2C(N)=O)CCC3)C1=O	-7%	50µM*	/	?	5%	-25%
CCCC(=O)OCc1cnc(C)c2oc(=O)c(C(=O)Nc3ccccc3)cc12	3%	?	/	-20%	18%	/
O=C(CN1CCc2cc3c(cc2C1)OCCCO3)Nc1c(F)cccc1F	7%	-21%	/	-10%	29%	-6%
S=C(NC1CC1)NC1CCCc2ccccc21 (centres undefined)	-4%	56µM*	/	?	28%	-9%
CCC(c1ccccc1)C(CC)c1cc(O)c(O)c(O)c1 (centres undefined)	?	/	/	-13%	-9%[57 µM]	6µM*
CCCCc1c(C)nc2c(-c3ccc(OC)cc3)c(C)[nH]n2c1=O	4%	-15%	/	-11%	26%	/
O=C(CN1CCCCC1)N/N=C/c1ccccc1Br	-1%	?	-1%	-6%	11%	-12%
COc1ccc(CN2CCN(Cc3ccc(C)cc3)CC2)c(OC)c1	-8%	22µM*	/	3.2µM*	?	4%
CCOc1ccc(C(=O)NCCCn2ccnc2)cc1	-1%	-6%	0%	0%	30%	2%
Cc1cccc(NC(=O)Cn2nnc(C(=O)Nc3ccccc3Br)c2N)c1C	1%	13%[57.1 µM]	/	-16%	35%	/
CCCCC/C=C\C/C=C\C/C=C\C/C=C\CCCC(=O)O[C@@H](CO)COCCCCCCCCCCCCCCCC	-10%	/	/	/	/	/
CCc1ccc(C2NC(=S)NC3=C2C(=O)CCC3)cc1 (centres undefined)	-27%	-20%	0%	10%	36%	-14%
CC(C)C(=O)Nc1nnc(S(=O)(=O)N(C)Cc2ccc(F)cc2)s1	12%	2%	/	5%	58%	/
Cc1cccc(NC(=O)C2CCN(c3cnccn3)CC2)c1	2%	-10%	/	-12%	0%	/
CC(=O)Nc1ccc(NC(=S)NC(=O)/C=C/c2ccc(Cl)cc2)cc1	1%	-13%	/	-18%	-16%	?
CCOCCCNCC(=O)NC1(C)C2CCC(C2)C1(C)C (centres undefined)	14%	56µM*	/	6.3µM*	-57%	1%
COc1cc2[nH]c(=S)nc(NCCC(C)C)c2cc1OC	-3%	?	-10%	25µM*	0%	?
O=C(Nc1nc2cc3c(cc2s1)OCCO3)c1ccncc1	?	-38%	-5%	-16%	-15%	21µM*
CC1(C)CC(NNCCC#N)=CC(=[N+]2CCCC2)C1	0%	-27%	/	-14%[11.4 µM]	-5%	24µM*
CCCC(=O)NC(c1ccc(N(C)C)cc1)c1c(O)ccc2ccccc12 (centres undefined)	-4%	18µM*	?	32µM*	50µM*	-12%
COc1ccc2c(CNCc3ccc(Cl)cc3)c(C(=O)O)n(Cc3ccccc3C)c2c1	4%	-21%	/	-10%	47%	/
COc1cc(OC)c2c(-c3ccccc3)cc(=O)oc2c1C(CCN1CCCC(C)C1)c1ccc2c(c1)OCO2 (centres undefined)	3%	?	/	40µM*	-36%	4%
CC1=C(C#N)c2nc(N)c(C#N)c(C)c2/C1=C\c1ccc(OCC(=O)O)c(Cl)c1	-5%	50µM*	?	20µM*	?	8.4µM*
SMILES	VDR inh	BAZ2B inh	L3MBTL1 block	JMJD2A Tudor	HP1b binding inh	PLK1 PBD inh
O=C(c1cccc(F)c1)N1CCC(N2CCCCCC2)CC1	6%	56µM*	/	2.2µM*	?	-5%
COc1ccc(-c2noc(N3CCC(C(=O)Nc4ccc(C)c(F)c4)CC3)n2)cc1OC	-5%	2%	/	3%	17%	/
COC(=O)CCCC1=CC2=CC(=O)C(C)(OC(=O)CCc3ccccc3)C(=O)C2=CO1 (centres undefined)	-5%	56µM*	/	79µM*	-22%	?
Clc1ccc(Cn2nnc(-c3ccccc3)n2)cc1	-3%	308%	65%	8%[11.4 µM]	160%	-19%
COCCNCC(=O)Nc1ccc(OC(F)(F)F)cc1	-13%	50µM*	15%	0.79µM*	?	-3%
CCOC(=O)C1CCCN(c2cc(NCCCO)c([N+](=O)[O-])c3nonc23)C1 (centres undefined)	/	5%	4%	/	/	/
O=C(CSc1ccc(Cl)cc1)Nc1nnc(-c2ccco2)o1	-13%	50µM*	17%	?	47%	-7%
Cc1nn(-c2ccccc2)c(Cl)c1/C=C1\SC(=S)NC1=O	-21%	?	/	?	-6%	?
Cc1cccn2c(Nc3ccccc3)c(-c3ccccn3)nc12	-9%	18µM*	/	13µM*	9%	-7%
O=C(COC(=O)c1ccc([N+](=O)[O-])cc1Cl)NCc1ccco1	-13%	-32%	-2%	-13%	28%	-2%
Cc1ccc(C(=O)c2cn[nH]c2-c2ccccc2O)cc1	0%	4%	-1%	-17%	29%	-6%
CC1=CCC2C(=O)N(c3ccc(C(=O)N4CCCCCC4)cc3)C(=O)C2C1 (centres undefined)	-18%	-1%	/	?	-1%	17µM*
OCCCc1n[nH]c(=S)n1-c1ccccc1	4%	-28%	-8%	1%	40%	-4%
N#Cc1nc(Nc2ccc3ccccc3c2)nc(NC2CCCC2)n1	/	/	/	-16%	/	/
C#CCOc1ccccc1C(N)=O	-18%	1%	15%	-6%	20%	1%
CCN(CC)C(=O)c1sc(N)c(C#N)c1C	11%	16%	0%	-5%	-4%	24µM*
CCOc1ccc(N=c2scc(-c3ccc(OC)cc3)n2CCO)cc1	-5%	?	?	?	-21%	-7%
C#CCOCCOCCOCCNc1nc(N2CCN(C(=O)CCCCCCCCCCNC(=O)Cn3cc(CCCCCN)nn3)CC2)nc(N2CCN(C(=O)CCCCCCCCCCNC(=O)[C@H]([C@@H](C)CC)n3cc(CCCCCN)nn3)CC2)n1	2%	?	5%	79µM*	?	-7%
O=C(NC1CC1)c1ccc(NC(=O)C2CCC2)cc1	79µM*	/	/	?	24%	19µM*
